Laboratory results published in PubChem BioAssay (Tox21).
Where a structure was tested more than once in an assay, its records may differ in their call. The source made the active and inactive calls. A call without a number means that no potency is given here. Calls follow the shape of the full dose curve.

What follows are molecules tested against Estrogen receptor (Homo sapiens) (UniProt P03372) (assay: qHTS assay to identify small molecule agonists of the estrogen receptor alpha (ER-alpha) signaling pathway in the presence of an antagonist (AID 1259383; also: nearly all actives have a fitted effect of over 15% in size)). Details: VM7Luc4E2 cells, ERE-luciferase, +ICI-182,780, 22 h; series mostly up to 92.4 µM.
Excerpt: National Center for Advancing Translational Sciences [NCATS] NIH Chemical Genomics Center [NCGC] U.S. Environmental Protection Agency [EPA] National Institutes of Environmental Health Sciences [NIEHS] National Toxicology Program [NTP] Assay overview: Estrogen receptor (ER), a member of nuclear hormone receptor plays an important role in development, metabolic homeostasis and reproduction. Two subtypes of ER, ER-alpha and ER-beta, have similar expression patterns with some uniqueness in both types. Endocrine disrupting chemicals (EDCs) and their interactions with steroid hormone receptors like ER causes disruption of normal endocrine function. Therefore, it is important to understand the effect of environmental chemicals in ER signaling pathway. For identifying ER agonists, VM7Luc4E2 cell line has been used in the current assay. VM7Luc4E2 cell line (provided by Denison MS, University of California) endogenously expresses full-length ER-alpha and is stably transfected with a plasmid containing four estrogen responsive elements (ERE) upstream of a luciferase reporter gene. This current screening for measuring luciferase reporter gene activity using VM7Luc4E2 cells against Tox21 10K library collection is a confirmation study on agonist mode screening in presence of ER-antagonist (ICI-182,780) at 10.0nM final concentration.
Assay Protocol Summary: VM7Luc4E2 cells were cultured in phenol red free assay medium containing 10% charcoal stripped FBS for 5 days prior to the assay. The cells were dispensed at 4,000 cells in 4uL of assay medium per well into white wall/solid-bottom 1536-well plates (Corning Life Sciences, Corning, NY) using a Multidrop Combi (Thermo Fisher Scientific Inc., Waltham, MA) dispenser. After the assay plates were incubated at 37C and 5% CO2 for 24hr, 1uL of 10.0nM (final concentration) ICI-182,780 or assay buffer was added using two separate tips of Flying Reagent Dispenser (FRD, Aurora Discovery, San Diego, CA). Then 23nL of compounds dissolved in DMSO at 15 concentrations and positive controls or DMSO only was transferred to the assay plates by a Pintool station (Wako, San Diego, CA). The assay plates were incubated at 37C and 5% CO2 for 22hr. For luciferase read, 4uL/well ONE-Glo reagent (Promega Corporation, Madison, WI) was added to each well using FRD and after 30min incubation at room temperature, luminescence signal was measured on ViewLux plate reader (PerkinElmer, Shelton, CT).
Potency is read from the fitted curve at half-maximal effect.

Chain of Estrogen receptor (Homo sapiens) (P03372 whole entry, looked up): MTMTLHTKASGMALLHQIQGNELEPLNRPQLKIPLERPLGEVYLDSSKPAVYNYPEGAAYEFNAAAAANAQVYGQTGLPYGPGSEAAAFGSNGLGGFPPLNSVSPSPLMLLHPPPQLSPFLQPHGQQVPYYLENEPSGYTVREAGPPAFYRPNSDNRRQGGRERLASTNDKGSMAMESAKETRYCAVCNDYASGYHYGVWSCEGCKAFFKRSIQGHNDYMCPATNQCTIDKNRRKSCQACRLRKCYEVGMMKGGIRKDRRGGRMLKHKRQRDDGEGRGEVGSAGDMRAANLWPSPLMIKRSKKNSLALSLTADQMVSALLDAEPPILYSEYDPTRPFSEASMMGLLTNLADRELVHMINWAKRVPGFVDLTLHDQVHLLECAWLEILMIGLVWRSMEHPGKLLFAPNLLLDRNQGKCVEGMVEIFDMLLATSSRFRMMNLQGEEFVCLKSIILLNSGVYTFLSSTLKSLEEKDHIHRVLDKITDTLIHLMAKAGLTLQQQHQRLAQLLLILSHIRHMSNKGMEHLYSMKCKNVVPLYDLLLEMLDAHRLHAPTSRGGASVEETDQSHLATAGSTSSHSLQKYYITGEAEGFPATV

SMILES	Potency
CC[C@H](C)C(=O)O[C@H]1C[C@@H](C)C=C2C=C[C@H](C)[C@H](CC[C@@H]3C[C@@H](O)CC(=O)O3)[C@H]21	inactive
O=C(O)CCCCCCCCCCC(=O)O	inactive
CC(O)COCC(C)O (stereo not given)	inactive
CCCCCCOCCO	inactive
O=S(=O)(O)c1ccc2ccccc2c1	inactive
c1ccc2scnc2c1	inactive
CCc1cccc(C)c1N	inactive
CN(C)CCCN	inactive
CC(=O)c1ccccc1	inactive
O=[N+]([O-])c1ccc(/C=C/c2ccc([N+](=O)[O-])cc2S(=O)(=O)O)c(S(=O)(=O)O)c1	inactive
O=C=NCCCCCCN=C=O	inactive
O=c1[nH]c(=O)n([C@H]2C[C@H](O)[C@@H](CO)O2)cc1Br	inactive
COc1ccc(NC(C)=O)cc1N	inactive
O=C(O)c1cc(=O)c2c(OCC(O)COc3cccc4oc(C(=O)O)cc(=O)c34)cccc2o1	inactive
O=C(OCCOCCOC(=O)c1ccccc1)c1ccccc1	inactive
C#CCN(C)Cc1ccccc1	inactive
O=P(OC(CCl)CCl)(OC(CCl)CCl)OC(CCl)CCl	inactive
CCC(O)OC(O)CC (stereo not given)	inactive
CCCCCCCC(=O)OC	inactive
Cc1cccc(O)c1	inactive

SMILES	Potency
CC(c1cc2ccccc2s1)N(O)C(N)=O (stereo not given)	inactive
O=C(O)CCCC[C@@H]1SC[C@@H]2NC(=O)N[C@@H]21	inactive
c1c[nH]cn1	inactive
c1ccc2c(c1)ccc1ccccc12	inactive
CC(=O)Nc1ccccc1	inactive
OCc1cccnc1	inactive
Cc1ccc(N(C)C)cc1	inactive
O=C(O)c1ccccc1C(c1ccc(O)cc1)c1ccc(O)cc1	inactive
COc1ccc(Nc2ccccc2)c(C)c1	inactive
O=S1(=O)CC=CC1	inactive
FC(F)(F)c1ccc(Cl)c(Cl)c1	inactive
Cc1cnc(C(=O)NCCc2ccc(S(=O)(=O)NC(=O)NC3CCCCC3)cc2)cn1	inactive
CCCCCC1=CCCC1=O	inactive
CC(C)c1ccc(S(=O)(=O)O)cc1	inactive
OCCOCCOCCO	inactive
COc1cc(Cc2cnc(N)nc2N)cc(OC)c1OC	inactive
CC1=CCC2CC1C2(C)C (stereo not given)	inactive
COS(C)(=O)=O	inactive
Fc1ccc(Br)cc1	61.8 µM (active) and inactive
CC(=O)CC(=O)Nc1ccccc1C	inactive
